In PubChem BioAssay (NCATS) one finds Potency and outcome data, which are given here for ten molecules.

Inconclusive results are not listed. The source made the active and inactive calls. Unless noted, calls follow the shape of the dose curve; as a rule, active = well fitted curve in the direction sought with a large enough effect; inconclusive = small, poorly fitted or top-dose-only effect, or another doubt; inactive = no such curve, though single readings can be large; an effect the other way counts as inactive or inconclusive.

A short description of assay [1]: qHTS assay for measurement of the activity of small molecule inhibitors on Zika virus induced Caspase-3 activity in human iPSC derived neural progenitor cells (hNPCs) (AID 1224857). Also: nearly all actives have a fitted effect of over 65% in size. The method in brief:
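Zika virus (2 FFU/cell) infection of human iPSC-derived NPCs, 6 h, following 1 h compound preincubation. Read-out: Caspase-Glo 3/7 luminescence.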

The nature of assay [2]: qHTS assay for measurement of the activity of small molecule inhibitors on Zika virus induced Caspase-3 activity in human astrocytoma cells (AID 1224859). The gist of the method: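 Caspase activation in ZIKV-infected SNB-19 cells (2 FFU/cell, 6 h) measured by Caspase-Glo 3/7 luminescence after 30 min RT; compound pre-incubated 1 h; normalised to uninfected and infected controls.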
In general terms: Quantitative high-throughput screening tests each substance at several concentrations.

Assay [3] is described as follows: Natriuretic polypeptide receptor (hNpr1) antagonism - Pilot counterscreen GloSensor control cell line (AID 1347045; calls by dose curve; also: series mostly up to about 38 µM). The gist of the method: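 HEK293 cGMP-sensor cells; 2% GloSensor reagent 2 h RT; LOPAC compounds in 1:5 titrations 30-50 min; 50 uM SNP 20 min; luminescence pre-read and post-read.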
On the technique in general: The purpose of a counterscreen is to sort out artefacts and off-target activity.

Assay [4] concerns the target Atrial natriuretic peptide receptor 1 (Homo sapiens) (UniProt P16066). Nature of the assay: Natriuretic polypeptide receptor (hNpr1) antagonism - Pilot screen (AID 1347049; calls by dose curve;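 also: agonist-evoked cGMP luminescence read 20 min after hNppA addition; series mostly up to about 58 µM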). The method in brief: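 cGMP-sensor HEK293/hNpr1 cells, 1500/well, plated overnight at 37C. 2% GloSensor reagent, 2 h RT. Compound (23 nL pin transfer) 30 min RT, baseline luminescence pre-read. 0.1 nM hNppA, 20 min RT, post-read.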

Assay [5] concerns the target Atrial natriuretic peptide receptor 2 (Homo sapiens) (UniProt P20594). Nature of the assay: Natriuretic polypeptide receptor (hNpr2) antagonism - Pilot subtype selectivity assay (AID 1347050; calls by dose curve). The method in brief:
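Luminescence from a genetically encoded cGMP luciferase biosensor in hNpr2-expressing HEK293 cells is read before and 20 min after adding 1 nM hNppC. Test compounds, in interplate 1:5 titrations, are added 30-50 min ahead of the agonist.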

Assay [6] can be described thus: NS1 protein of Zika virus - qHTS assay to identify small molecule inhibitors in human HEK 293 cells (AID 1347053). Also: series mostly up to about 46 µM; nearly all actives have a fitted effect of over 55% in size. The method in brief:
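TR-FRET signal from two anti-ZIKV NS1 antibodies quantified NS1 in HEK 293 cells 24 h after MR766 infection at MOI = 0.5; compounds were added 1 h before virus. Uninfected cells and infected cells defined the NS1 normalization range.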

Assay [7] deals with T1, Tyrosine-protein phosphatase non-receptor type substrate 1 (Homo sapiens) + Leukocyte surface antigen CD47 (Homo sapiens) (UniProt P78324+Q08722). Nature of the assay: CD47-SIRPalpha protein protein interaction - LANCE assay qHTS validation (AID 1347057; active = well fitted curve in the direction sought with a large enough effect in the signal ratio, with a control signal flat, not every such curve was filed as active; the % refers to the signal ratio; also: series mostly up to about 38 µM). The gist of the method:
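Inhibition of soluble CD47/SIRPalpha ectodomain association by titrated compounds, measured as 665/615 nm time-resolved FRET ratio after sequential 30 min room-temperature incubations.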
A general note: In TR-FRET formats the signal depends on donor and acceptor labels being close together.

Assay [8] deals with T1, Tyrosine-protein phosphatase non-receptor type substrate 1 (Homo sapiens) + Leukocyte surface antigen CD47 (Homo sapiens). Nature of the assay: CD47-SIRPalpha protein protein interaction - HTRF assay qHTS validation (AID 1347058; active = well fitted curve in the direction sought with a large enough effect in the signal ratio, not every such curve was filed as active; the % refers to the signal ratio; also: series mostly up to about 38 µM). The gist of the method:
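Soluble extracellular domains (6His-CD47, Avi-tag-biotinylated SIRPalpha) in PBS pH 7.4 with 0.05% IGEPAL CA-630. Compounds were preincubated 30 min at RT with CD47 and anti-His-Eu, then SIRPalpha and SAV-XL665 were added. TR-FRET 665/615 ratio.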

Assay [9] shares this target. Nature of the assay: CD47-SIRPalpha protein protein interaction - Alpha assay qHTS validation (AID 1347059).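 Also: bead proximity luminescence from CD47 binding SIRPalpha after compound preincubation with SIRPalpha.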 Also: potency is read from the fitted curve at half-maximal effect. The gist of the method: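 SIRPalpha-biotin 25 nM + cpd, 30 min RT, dark; add CD47-His 12.5 nM, 30 min; add Ni-NTA/SAV beads 10 ug/mL, 30 min; AlphaScreen. Buffer PBS pH 7.4 + 0.05% IGEPAL CA-630. Non-biotinylated SIRPalpha as control inhibitor.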
The target of assay [10] is Parathyroid hormone/parathyroid hormone-related peptide receptor (Homo sapiens) (UniProt Q03431). Put plainly: qHTS for PTHR1 Agonists: Optimization Screen against the NCGC LOPAC library (AID 1347079).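 Also: GloSensor cAMP luminescence in HEK-293 GP2 cells expressing human PTHR1 with IBMX.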 The method in brief:
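Signal increase flags agonism. GP2 cells, derived from HEK-293, express human PTHR1 and a GloSensor cAMP construct.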

The target of assay [11] is N-terminal Xaa-Pro-Lys N-methyltransferase 1 (Homo sapiens) (UniProt Q9BV86). Put plainly: qHTS Assay for Inhibitors of N-terminal methyltransferase 1 (NTMT1): LOPAC validation of the NTMT1 SAHH-coupled ThioGlo3 Assay (AID 1347143).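 Also: SAH from peptide methylation measured as thiol fluorescence via SAHH coupling and ThioGlo3; nearly all actives have a fitted effect of over 70% in size.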 Also: potency is read from the fitted curve at half-maximal effect. The method in brief:
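Steps: dispense 125nM NTMT1; pin-transfer test compounds at several concentrations, with 1uM RCC1-6 peptide as control; incubate 1 min; start with reagent holding 100uM SAM, 10uM SAHH, 15uM ThioGlo3; read at 0 and 30 min.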

Assay [12] has as its system Zika virus NS2B-NS3 protease (unlinked). Put plainly: Optimization of GU AMC qHTS for Zika virus inhibitors: Unlinked NS2B-NS3 protease assay (AID 1347151). Also: nearly all actives have a fitted effect of over 80% in size. Also: potency is read from the fitted curve at half-maximal effect. The method in brief:
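Unlinked protease (25 nM final); buffer 10 mM Tris-HCl pH 8.0 + 0.01% Tween 20; AMC substrate; 15 min RT, dark; Δfluorescence normalized to no-inhibitor/no-enzyme controls; 4-parameter Hill fit.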

A short description of assay [13]: P-glycoprotein substrates identified in KB-3-1 adenocarcinoma cell line, qHTS therapeutic library screen (AID 1346986). Also: nearly all actives have a fitted effect of over 60% in size. The gist of the method: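 Viability by CellTiter-Glo after 72 h compound exposure at 37 degree C, 5% CO2. Cytotoxic call: curve class -1.1 to -2.4, maximum response >50%, AC50 < 10 uM, compared across KB-3-1 and P-gp-overexpressing KB-8-5-11.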

Assay [14] is described as follows: P-glycoprotein substrates identified in KB-8-5-11 adenocarcinoma cell line, qHTS therapeutic library screen (AID 1346987). Also: series mostly up to about 44 µM; nearly all actives have a fitted effect of over 65% in size. The gist of the method:
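In this qHTS, P-gp-rich KB-8-5-11 cells received library compounds across a concentration range. Viability was quantified by luminescence after 72 h at 37 degree C.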

Sequence of Parathyroid hormone/parathyroid hormone-related peptide receptor (Homo sapiens) (Q03431 whole entry, looked up): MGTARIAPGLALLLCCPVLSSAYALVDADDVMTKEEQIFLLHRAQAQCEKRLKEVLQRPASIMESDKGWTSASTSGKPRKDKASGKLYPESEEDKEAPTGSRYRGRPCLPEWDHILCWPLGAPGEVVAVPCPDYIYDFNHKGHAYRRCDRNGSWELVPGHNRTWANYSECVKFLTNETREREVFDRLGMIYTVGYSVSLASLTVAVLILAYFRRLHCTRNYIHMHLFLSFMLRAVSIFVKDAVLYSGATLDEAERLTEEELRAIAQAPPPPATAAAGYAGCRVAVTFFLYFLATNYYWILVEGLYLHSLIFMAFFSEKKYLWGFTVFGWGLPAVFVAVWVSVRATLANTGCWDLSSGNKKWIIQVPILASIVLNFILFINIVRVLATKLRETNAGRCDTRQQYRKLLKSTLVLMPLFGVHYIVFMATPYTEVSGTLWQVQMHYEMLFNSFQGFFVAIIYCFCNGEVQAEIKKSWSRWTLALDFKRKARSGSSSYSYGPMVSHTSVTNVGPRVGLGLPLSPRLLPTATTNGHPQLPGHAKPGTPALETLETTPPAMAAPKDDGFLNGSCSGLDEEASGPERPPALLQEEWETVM
T1 sequence (P78324 whole entry, looked up, the tested form may be a part): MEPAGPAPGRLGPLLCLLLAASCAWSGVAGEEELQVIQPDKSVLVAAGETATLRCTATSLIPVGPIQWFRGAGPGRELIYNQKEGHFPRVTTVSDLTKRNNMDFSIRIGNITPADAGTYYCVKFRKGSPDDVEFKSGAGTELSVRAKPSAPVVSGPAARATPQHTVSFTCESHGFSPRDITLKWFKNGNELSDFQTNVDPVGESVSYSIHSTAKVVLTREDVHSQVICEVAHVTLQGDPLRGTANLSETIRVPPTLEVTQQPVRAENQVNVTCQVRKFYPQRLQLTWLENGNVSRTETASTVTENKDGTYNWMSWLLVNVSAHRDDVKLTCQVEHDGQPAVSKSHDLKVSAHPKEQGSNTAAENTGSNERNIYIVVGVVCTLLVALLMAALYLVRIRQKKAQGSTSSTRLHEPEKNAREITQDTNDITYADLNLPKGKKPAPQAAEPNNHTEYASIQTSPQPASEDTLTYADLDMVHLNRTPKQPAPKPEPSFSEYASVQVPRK
T1 sequence (Q08722 whole entry, looked up, the tested form may be a part): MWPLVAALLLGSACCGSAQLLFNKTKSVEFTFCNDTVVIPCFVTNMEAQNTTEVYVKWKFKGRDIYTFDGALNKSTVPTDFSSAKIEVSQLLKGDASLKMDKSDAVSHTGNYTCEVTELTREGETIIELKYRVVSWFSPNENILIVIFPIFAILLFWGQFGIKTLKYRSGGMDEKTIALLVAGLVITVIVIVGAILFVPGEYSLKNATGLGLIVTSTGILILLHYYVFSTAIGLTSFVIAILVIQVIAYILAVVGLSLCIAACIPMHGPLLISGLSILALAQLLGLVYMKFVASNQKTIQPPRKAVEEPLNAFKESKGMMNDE
Sequence of Atrial natriuretic peptide receptor 1 (Homo sapiens) (P16066 whole entry, looked up): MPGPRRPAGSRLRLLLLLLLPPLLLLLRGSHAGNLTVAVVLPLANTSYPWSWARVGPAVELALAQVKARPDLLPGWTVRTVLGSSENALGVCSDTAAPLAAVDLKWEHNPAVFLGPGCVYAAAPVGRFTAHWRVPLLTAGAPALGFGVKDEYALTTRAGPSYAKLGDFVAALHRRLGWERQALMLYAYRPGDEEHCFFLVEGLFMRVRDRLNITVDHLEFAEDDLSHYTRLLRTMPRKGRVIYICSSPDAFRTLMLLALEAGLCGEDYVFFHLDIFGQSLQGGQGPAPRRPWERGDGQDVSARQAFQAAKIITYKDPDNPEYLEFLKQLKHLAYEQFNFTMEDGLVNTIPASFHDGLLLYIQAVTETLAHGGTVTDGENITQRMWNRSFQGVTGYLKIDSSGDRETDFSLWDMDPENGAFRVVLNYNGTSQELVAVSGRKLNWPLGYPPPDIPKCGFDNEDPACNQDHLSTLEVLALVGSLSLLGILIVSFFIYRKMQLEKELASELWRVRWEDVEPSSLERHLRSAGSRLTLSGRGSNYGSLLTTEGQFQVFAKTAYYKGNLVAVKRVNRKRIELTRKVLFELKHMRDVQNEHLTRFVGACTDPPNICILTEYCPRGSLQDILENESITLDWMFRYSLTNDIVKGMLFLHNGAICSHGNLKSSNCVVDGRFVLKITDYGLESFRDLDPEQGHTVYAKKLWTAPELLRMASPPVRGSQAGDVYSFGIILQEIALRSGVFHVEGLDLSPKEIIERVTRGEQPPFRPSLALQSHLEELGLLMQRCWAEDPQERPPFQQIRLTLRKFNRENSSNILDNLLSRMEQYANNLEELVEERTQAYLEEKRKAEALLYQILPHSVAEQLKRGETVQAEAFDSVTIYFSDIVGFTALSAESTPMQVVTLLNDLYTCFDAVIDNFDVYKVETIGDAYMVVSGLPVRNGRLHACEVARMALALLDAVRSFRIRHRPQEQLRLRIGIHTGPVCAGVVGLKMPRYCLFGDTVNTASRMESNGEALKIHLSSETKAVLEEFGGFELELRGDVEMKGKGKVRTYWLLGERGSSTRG
Sequence of N-terminal Xaa-Pro-Lys N-methyltransferase 1 (Homo sapiens) (Q9BV86 whole entry, looked up): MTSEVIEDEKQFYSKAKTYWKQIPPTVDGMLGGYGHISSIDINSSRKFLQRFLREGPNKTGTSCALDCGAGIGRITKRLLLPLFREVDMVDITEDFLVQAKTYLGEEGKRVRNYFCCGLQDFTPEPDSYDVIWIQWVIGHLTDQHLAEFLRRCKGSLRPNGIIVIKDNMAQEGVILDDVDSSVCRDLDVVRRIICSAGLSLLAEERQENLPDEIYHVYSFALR
Sequence of Atrial natriuretic peptide receptor 2 (Homo sapiens) (P20594 whole entry, looked up): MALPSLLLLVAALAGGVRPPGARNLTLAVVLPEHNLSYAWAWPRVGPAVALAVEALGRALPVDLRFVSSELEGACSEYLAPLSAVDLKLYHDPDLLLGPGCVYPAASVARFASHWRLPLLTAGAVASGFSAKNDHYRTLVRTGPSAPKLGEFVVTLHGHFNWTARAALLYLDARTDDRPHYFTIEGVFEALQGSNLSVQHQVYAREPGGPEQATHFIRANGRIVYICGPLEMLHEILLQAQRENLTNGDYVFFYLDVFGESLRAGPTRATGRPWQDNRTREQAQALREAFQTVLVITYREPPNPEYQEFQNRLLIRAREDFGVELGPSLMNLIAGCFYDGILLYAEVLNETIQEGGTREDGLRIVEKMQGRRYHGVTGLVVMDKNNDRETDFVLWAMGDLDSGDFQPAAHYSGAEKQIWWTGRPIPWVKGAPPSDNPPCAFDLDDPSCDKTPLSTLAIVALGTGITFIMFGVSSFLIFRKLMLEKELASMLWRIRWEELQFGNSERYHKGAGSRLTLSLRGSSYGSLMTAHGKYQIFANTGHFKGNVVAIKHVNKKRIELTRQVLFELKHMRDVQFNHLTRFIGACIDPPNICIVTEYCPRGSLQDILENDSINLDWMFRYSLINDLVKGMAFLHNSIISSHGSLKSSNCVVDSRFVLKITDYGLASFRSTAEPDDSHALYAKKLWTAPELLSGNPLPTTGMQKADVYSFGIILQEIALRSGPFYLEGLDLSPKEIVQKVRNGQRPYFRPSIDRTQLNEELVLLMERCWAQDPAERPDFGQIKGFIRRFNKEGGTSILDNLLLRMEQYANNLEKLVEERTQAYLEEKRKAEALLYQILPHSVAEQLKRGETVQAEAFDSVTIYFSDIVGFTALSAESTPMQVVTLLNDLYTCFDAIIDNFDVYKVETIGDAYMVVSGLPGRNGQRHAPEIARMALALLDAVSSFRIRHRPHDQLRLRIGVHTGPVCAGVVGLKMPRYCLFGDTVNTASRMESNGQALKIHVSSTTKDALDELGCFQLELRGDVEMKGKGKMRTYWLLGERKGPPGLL

Take `N[C@H](C(=O)O)c1cc(O)cc(O)c1`: the Potency result in [1], in assay [2], in [3], in assay [4], in assay [5] and in assay [6] was “inactive” each time. Besides, the Potency result in assay [7], in [9], in assay [10], in assay [11] and in assay [12] was “inactive” in each case. Also, the result in [8] was inactive.
Consider `CC1C(=O)N(C)C(=O)c2nc[nH]c21` (stereo unspecified), for which the Potency result in [1], in assay [2], in assay [3], in assay [4], in assay [5] and in assay [6] was “inactive” throughout. Further, the Potency result in assay [7], in [9], in assay [10], in assay [11] and in assay [12] was “inactive” in each case. In [8], the result was inactive.
With `N[C@H](C(=O)O)[C@H](O)C(=O)O`, the Potency entry in assay [1], in [2], in assay [3], in assay [4], in assay [5] and in [6] was “inactive” in each case. The Potency entry in [7], in assay [9], in [10], in [11] and in [12] was “inactive” each time. For the same molecule, the outcome in assay [8] was inactive.
With `O=C(O)C1CCCNC1` (stereo unspecified), the Potency result in assay [1], in assay [2], in assay [3], in [4], in assay [5] and in assay [6] was “inactive” throughout. For the same molecule, the Potency result in assay [7], in assay [9], in [10], in [11] and in assay [12] was “inactive” throughout. In addition, the result in assay [8] was inactive.
On to `Nc1ncnc2c1nc(Sc1ccc(Cl)cc1)n2[C@H]1OC2COP(=O)(O)O[C@@H]2C1O` (stereo partly specified), for which the Potency result in assay [1], in assay [2], in assay [3], in [4], in [5] and in [6] was “inactive” each time. In addition, the Potency result in [7], in assay [9], in assay [10], in assay [11] and in assay [12] was “inactive” throughout. Further, the outcome in [8] was inactive.
Take `O=C1Nc2ccc(I)cc2/C1=C/c1cc(Br)c(O)c(Br)c1`: the Potency result in [1], in assay [2], in assay [13], in assay [14], in assay [4] and in assay [5] was “inactive” throughout. Besides, the Potency entry in assay [6], in assay [7] and in [10] was “inactive” throughout. Moreover, the outcome in assay [8] was inactive. For the same molecule, the Potency in [9] was 14.7 µM (active); in assay [11], 56.2 µM (active); in assay [12], 5.97 µM (active).
For the molecule `COC(=O)C(N)Cc1ccc(Cl)cc1` (stereo unspecified), the Potency entry in assay [1], in [2], in assay [3], in assay [4], in [5] and in assay [6] was “inactive” each time. The Potency entry in assay [7], in assay [9], in [10], in assay [11] and in assay [12] was “inactive” each time. The result in assay [8] was inactive.
In the case of `CC(=O)N[C@@H](Cc1c[nH]c2ccccc12)C(=O)OCc1cc(C(F)(F)F)cc(C(F)(F)F)c1`, the Potency entry in assay [1], in [2], in [3], in assay [4], in assay [5] and in [6] was “inactive” each time. The Potency result in assay [7], in assay [9], in [10], in [11] and in assay [12] was “inactive” throughout. For the same molecule, the result in assay [8] was inactive.
Turning to `NC1CCN(O)C1=O` (stereo unspecified), the Potency entry in assay [1], in assay [2], in assay [3], in assay [4], in assay [5] and in assay [6] was “inactive” in each case. Moreover, the Potency result in assay [7], in [9], in assay [10], in assay [11] and in [12] was “inactive” each time. For the same molecule, the result in [8] was inactive.
Consider `O=c1cc(-c2ccccc2F)[nH]c2cc3c(cc12)OCO3`, for which the Potency result in assay [1], in assay [2], in [3], in assay [4], in [5] and in [6] was “inactive” throughout. In addition, the Potency result in assay [7], in assay [9] and in [10] was “inactive” in each case. For the same molecule, the result in assay [8] was inactive. In addition, the Potency was 56.2 µM (active) in assay [11] and 26.7 µM (active) in assay [12].
